Assay outcomes deposited in PubChem by National Center for Advancing Translational Sciences (NCATS).
POLI inh: DNA polymerase iota (human) inhibition; Q9UNA4; Pol iota fluorescent replication assay, 10 min; Potency, µM (doses to about 115 µM), for inactives: at the highest dose activity, negative = inhibition, actives largely listed as inhibitors; hit rate 1% among 390,000
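Pol iota at 10 nM preincubated 15 min with compounds at room temperature; reaction started with fluorescent substrate, 50 nM final. Fluorescence read kinetically at 0 and 10 min; buffer-only wells as negative control.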
Pol kappa inh: blocks human DNA polymerase kappa activity; Potency, µM (series often up to 107 µM), for the others: at the top dose activity, negative = inhibition, usual class: inhibitors; hit rate 0.53% among 400,000; purified Pol kappa, fluorescent DNA synthesis assay, 10 min; AID 588579; Q9UBT6; note: % is set by controls: 0 for no effect and ±100 for the full control effect
Target sequence (Q9UBT6 whole entry, looked up): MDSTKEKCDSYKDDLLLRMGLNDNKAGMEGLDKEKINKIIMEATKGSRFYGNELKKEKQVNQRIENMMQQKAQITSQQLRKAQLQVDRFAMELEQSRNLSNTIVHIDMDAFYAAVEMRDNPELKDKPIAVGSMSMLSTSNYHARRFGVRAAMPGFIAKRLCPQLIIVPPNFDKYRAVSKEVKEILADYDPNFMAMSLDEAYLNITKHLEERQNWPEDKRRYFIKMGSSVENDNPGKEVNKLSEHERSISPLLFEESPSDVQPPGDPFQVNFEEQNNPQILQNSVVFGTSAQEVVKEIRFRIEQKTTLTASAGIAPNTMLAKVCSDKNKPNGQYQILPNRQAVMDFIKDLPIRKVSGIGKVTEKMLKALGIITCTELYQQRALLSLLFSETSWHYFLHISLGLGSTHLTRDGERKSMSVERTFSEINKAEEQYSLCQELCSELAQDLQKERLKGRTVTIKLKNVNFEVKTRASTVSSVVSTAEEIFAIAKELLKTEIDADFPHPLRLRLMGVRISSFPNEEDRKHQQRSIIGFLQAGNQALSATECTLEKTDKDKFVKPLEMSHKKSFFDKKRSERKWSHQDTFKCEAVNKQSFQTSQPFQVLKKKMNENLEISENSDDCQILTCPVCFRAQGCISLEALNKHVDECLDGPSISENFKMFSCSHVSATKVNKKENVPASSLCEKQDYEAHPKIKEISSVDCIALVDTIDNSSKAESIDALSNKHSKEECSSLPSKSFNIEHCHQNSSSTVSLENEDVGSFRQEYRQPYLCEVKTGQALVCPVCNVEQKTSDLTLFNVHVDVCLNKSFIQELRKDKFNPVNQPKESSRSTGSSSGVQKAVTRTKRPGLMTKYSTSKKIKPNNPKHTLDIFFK
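Kinetic fluorescence readout at 0 and 10 min followed reaction start with substrate at 50 nM final. Beforehand, enzyme (10 nM Pol kappa) stood 15 min with compound at room temperature; buffer-only wells were negative controls.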
APEX1 inh: blocks human APE1 abasic DNA cleavage | P27695 | Potency, µM (titrated, usually from 65.8 µM), inactives show top-dose activity change, negative = inhibition, most hits filed as inhibitors | recombinant APE1, TAMRA/BHQ-2 abasic DNA cleavage fluorescence | hit rate 0.35% among 350,000;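 note: plate controls were vehicle for no effect and reference inhibitor for full effect; nearly all actives have a fitted effect of over 55% in size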
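Readout is kinetic fluorescence (ex 525, em 598 nm) from cleavage of 50 nM TAMRA/BHQ-2 THF abasic duplex by 0.75 nM APE1, compound added 15 min beforehand at RT.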
Pol beta inh: blocks human DNA polymerase beta activity | Pol beta primer extension/strand displacement, fluorescence kinetic | P06746 | hit rate 1.3% among 340,000 | Potency, µM (doses to about 114 µM), for inactives: at the top dose activity change, negative = inhibition, actives largely listed as inhibitors | AID 485314; note: % is set by controls: 0 for no effect and ±100 for the full control effect
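Enzyme-only controls used 10 nM Pol beta; buffer lacking enzyme served as negative control. Compound preincubated 15 min, then 50 nM substrate added; 0 and 10 min reads at room temperature.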
Pol eta inh: DNA polymerase eta (human) inhibition; Q9Y253; recombinant Pol eta, fluorescent DNA replication assay; Potency, µM (titrated, usually from 114 µM), for inactives: at the highest dose activity change, negative = inhibition, most hits filed as inhibitors; hit rate 1.2% among 390,000; AID 588591; note: % is set by controls: 0 for no effect and ±100 for the full control effect
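Fluorescent replication assay: 50 nM final substrate added after a 15 min room-temperature compound preincubation with 10 nM enzyme. Signal taken at 0 min and again at 10 min.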
GLS inh: inhibitors of human glutaminase (GLS); hit rate 0.21% among 410,000; AID 624170; GLS enzymatic activity, qHTS titration; Potency, µM (series often up to 45.5 µM), without a hit: at the highest dose activity change, negative = inhibition, most hits filed as inhibitors; O94925; note: % is set by controls: 0 for no effect and ±100 for the full control effect
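Human kidney-isoform GLS in 45 mM KH2PO4 pH 8.2, 0.02% Tween-20, with compound, started with 1mM L-Glutamine (added stock). Glutamate oxidase/HRP/Amplex red coupled fluorescence read at start and after 30 min at RT.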
The depositor's hits bear a star; ? = inconclusive; nt = no result given; [ ] = remark or other dose. Shown are actives, neighbours in structure and some others; about 2.4% of the full set was active somewhere. Calls come from the whole dose curve; as a rule, active = well fitted curve in the direction sought with a large enough effect; inconclusive = small, poorly fitted or top-dose-only effect, or another doubt; inactive = no such curve, though single readings can be large; an effect the other way counts as inactive or inconclusive. Potency is the fitted concentration of half-maximal effect.

SMILES	POLI inh	Pol kappa inh	APEX1 inh	Pol beta inh	Pol eta inh	GLS inh
CCCC1Nc2ccc(C(=O)O)cc2C2C=CCC12 (stereo unspecified)	18µM*	35µM*	7%	35µM*	8.9µM*	10µM*
CCc1cc2c(NCc3ccco3)ncnc2s1	-12%	-20%	-6%	13%	-5%	1%
Cc1ccccc1CNC(=O)C1CCC(=O)N(C2CCCCCC2)C1 (stereo unspecified)	44%	-1%	17%	9%	-16%	0%
Cc1ccc(NC(=O)CSc2nc(NS(=O)(=O)c3ccc(C)cc3)cc(=O)[nH]2)cc1	1%	-15%	?	28µM*	-12%	1%
COc1ccc(-c2cc(=O)oc3cc(OCC(=O)NCC(O)c4ccccc4)ccc23)cc1 (stereo unspecified)	29%	2%	20%	26%	7%	-4%
C=NC(C(=O)NC1C(=O)N2C1SC(C)(C)C2C(=O)O)c1ccccc1 (stereo unspecified)	nt	?	nt	nt	nt	28µM*
Nc1cccn2c(-c3ccc(Cl)c(Cl)c3)cnc12	13µM*	-13%	0%	-14%	-4%	9%
COC(=O)c1cccc(NC(=O)/C(=C\c2ccco2)NC(=O)c2ccco2)c1	nt	nt	nt	nt	-8%	-9%
CCCn1c(SCC(=O)N2c3ccccc3Sc3ccccc32)nc2ccccc21	25%	-8%	-2%	5%	-6%	0%
Cc1c(O)c2ccccc2n(-c2ccccc2)c1=O	-2%[58.9 µM]	2%	nt	nt	-17%	2%
CCC(c1nnnn1C(C)(C)C)N1CCN(Cc2ccccc2OC)CC1 (stereo unspecified)	?	-7%	-6%	0%	-5%	4%
COCCn1c(C)cc(C(=O)COC(=O)CCc2ccc(S(=O)(=O)N3CCOCC3)cc2)c1C	-1%	-4%	-2%	1%	-8%	-1%
COc1ccc(N2CCN(CC(=O)N3N=CCC3c3ccccc3)CC2)cc1 (stereo unspecified)	50%	-2%	4%	17%	-11%	17%
N#Cc1c(NCCN)nc(-c2ccco2)c2c1CCCC2	-4%	-9%	-8%	56µM*	-14%	5%
CCCn1c(N)c(N(CCOC)C(=O)c2cc3c(s2)CCCCC3)c(=O)[nH]c1=O	26%	-7%	-7%	-3%	-24%	0%
COc1cccc(/C=N/NC(=O)c2ccc(N3CCCC3=O)cc2)c1	?	?	-17%	25µM*	-3%	-5%
O=C(/C=C1\NC2(CCCC2)Cc2ccccc21)C(=O)N/N=C/c1ccc(O)c(O)c1	?	-39%	3%	2µM*	11µM*	?
CCOC(=O)c1sc(N2C(=O)C(O)=C(C(=O)c3ccco3)C2c2ccco2)nc1C (stereo unspecified)	56µM*	?	18%[12.4 µM]	?	?	0%
Cc1c(-c2nsc(NC(=O)c3cccs3)n2)nnn1-c1ccc(Cl)cc1	?	-44%	nt	20µM*	?	1%
COc1cc(OC)c(N(C)C(=O)c2sc3nc4n(c(=O)c3c2C)CCCC4)cc1Cl	20%	-19%	nt	89µM*	-15%	4%
O=c1c2cnn(-c3ccc(F)cc3)c2ncn1Cc1cccnc1	3%	5%	-5%	7%	-8%	-7%
Cc1ccc(CN(C(=O)c2ccccc2Br)C2CCS(=O)(=O)C2)o1 (stereo unspecified)	29%	14%	nt	39%	nt	-3%
COc1cccc(C(=O)NNC(=O)C(=O)Nc2ccc(C)c(Cl)c2)c1	7%	-13%	3%	79µM*	-12%	8%
CC(C)(C)OC(=O)C[C@H]1C/C=C\C[C@H](CC(=O)N[C@H](CO)Cc2ccccc2)C(=O)N[C@H](C(C)(C)C)COC1=O	-5%	-3%	-6%	nt	-15%	2%
COCCNC(=O)CCc1c(C)nc2c(-c3ccc(F)cc3)c(C)nn2c1C	21%	-11%	10%	29%	-13%	0%
SMILES	POLI inh	Pol kappa inh	APEX1 inh	Pol beta inh	Pol eta inh	GLS inh
CSc1ccc(CN2CCN(C(=O)c3ccc([N+](=O)[O-])cc3)CC2)cc1	119%	-1%	15%	17%	-19%	-7%
N=C1CCC(=N)c2c1c(O)c1ccccc1c2O	22µM*	22µM*	?	40µM*	13µM*	?
CC(C)c1onc(-c2c(Cl)cccc2Cl)c1COc1ccc(/C=C/c2cccc(C(=O)O)c2)c(Cl)c1	nt	30µM*	-5%	nt	nt	nt
CC1(C)C(/C=C/C=C/C=C/C=C2\N(CCCCS(=O)(=O)O)c3ccc4ccccc4c3C2(C)C)=[N+](CCCCS(=O)(=O)[O-])c2ccc3ccccc3c21	13µM*	22µM*	nt	nt	7.1µM*	6.3µM*
O=C(O)CC(Cc1ccc(Cl)cc1)C(=O)Nc1cc(Cl)ccc1Cl (stereo unspecified)	18%	-17%	-2%	-2%	-6%	-8%
S=c1[nH]nc(-c2ccc3ncccc3c2)n1-c1ccc2c(c1)OCCO2	22%	-5%	11%	62%	-11%	6.3µM*
COC(=O)c1oc2ccccc2c1N	?	-16%	2%	5%	11%	20%
CSc1nc(C)c2c(n1)N(c1ccc(O)cc1)CC2	?	-33%	?	?	35µM*	5%
COc1ccc(C(=O)c2no[n+]([O-])c2C(=O)c2ccc(OC)cc2)cc1	?	-19%	-4%	13%	-7%	5%
Cc1ccc(-c2csc3nc(SCC(=O)Nc4ccc(Cl)c(C(=O)O)c4)[nH]c(=O)c23)cc1	?	-40%	7%	?	40µM*	51%
CN(C)c1ccc(/C=N/NC(=O)C2COc3ccccc3O2)o1 (stereo unspecified)	6%	-4%	-1%	32%	-21%	-4%
O=C(O)c1cc2c(cc1NC(=O)c1ccccc1OC(F)F)OCCCO2	25%	-4%	2%[12.4 µM]	-4%	-3%	12%
CNC(=O)CS(=O)(=O)CC(=O)Nc1cc(OCCOC)c(Cl)cc1Cl	105%	-1%	-6%	-1%	-3%	12%
CCC(=O)n1nc(-c2ccco2)nc1SCc1ccccc1	14%	-4%	-2%	22µM*	-8%	7%
COCCn1c(SCc2cc(=O)n3ccsc3n2)nnc1-c1ccncc1	125%	1%	21%	7%	-17%	4%
CCNC(=O)CSc1ncnc2sccc12	?	-17%	14%	?	22µM*	4%
COc1cc(/C=C(/C(=O)O)c2ccc(-c3ccccc3)cc2)cc(OC)c1OC	27%	-11%	6%	50µM*	?	0%
O=C(CSc1nc2ccccc2nc1Cc1ccc(Cl)cc1)NCCc1ccccc1	-21%	-6%[60.1 µM]	nt	-29%	0%	-13%
